Of roughly 7,900 targets only a part is listed; those with a hit were picked by preference. About 0.6% of all pairs of compound and target were hits.
Compound: CCCS(=O)(=O)Nc1ccc(F)c(C(=O)c2c[nH]c3ncc(-c4ccc(Cl)cc4)cc23)c1F [vemurafenib]
Assay: log2 fold change, soluble protein after heating vs DMSO (PISA); higher = thermal stabilisation; K562 cells, 10 uM, 30 min; active = over 0.2 and 3.5 SD of the protein, either way, in both replicates (recomputed)
How it was run: (§1)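 Thermal stability values are relative to control samples and come from duplicates. They are expressed as log2 fold changes. For measurement, K562 cells (2×10^6 cells/mL) received 10 μM compound for 30 min, and aliquots were heated for 3 min over 48°C-58°C, pooled, and extracted at 4°C in PBS with 0.5% NP-40. Soluble protein, the supernatant after 21,000xg for 90 min, was quantified by TMTpro 16plex LC-MS/MS with equalised channel sums.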

Chain of UniProt Q9BQD3 (Q9BQD3 whole entry, looked up): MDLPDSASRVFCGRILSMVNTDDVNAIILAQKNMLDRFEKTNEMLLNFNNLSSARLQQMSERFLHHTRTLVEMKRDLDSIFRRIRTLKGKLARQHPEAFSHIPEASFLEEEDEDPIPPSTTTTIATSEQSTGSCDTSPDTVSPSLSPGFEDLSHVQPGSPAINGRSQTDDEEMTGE
Chain of UniProt A4D2B0 (A4D2B0 whole entry, looked up): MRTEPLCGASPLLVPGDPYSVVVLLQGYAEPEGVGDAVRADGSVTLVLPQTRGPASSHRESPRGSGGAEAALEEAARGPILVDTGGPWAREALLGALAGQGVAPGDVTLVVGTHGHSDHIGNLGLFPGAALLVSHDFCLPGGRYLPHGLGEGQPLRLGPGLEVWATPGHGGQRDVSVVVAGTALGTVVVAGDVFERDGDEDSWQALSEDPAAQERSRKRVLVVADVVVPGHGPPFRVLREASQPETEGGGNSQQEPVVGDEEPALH
Chain of UniProt Q8NHS3 (Q8NHS3 whole entry, looked up): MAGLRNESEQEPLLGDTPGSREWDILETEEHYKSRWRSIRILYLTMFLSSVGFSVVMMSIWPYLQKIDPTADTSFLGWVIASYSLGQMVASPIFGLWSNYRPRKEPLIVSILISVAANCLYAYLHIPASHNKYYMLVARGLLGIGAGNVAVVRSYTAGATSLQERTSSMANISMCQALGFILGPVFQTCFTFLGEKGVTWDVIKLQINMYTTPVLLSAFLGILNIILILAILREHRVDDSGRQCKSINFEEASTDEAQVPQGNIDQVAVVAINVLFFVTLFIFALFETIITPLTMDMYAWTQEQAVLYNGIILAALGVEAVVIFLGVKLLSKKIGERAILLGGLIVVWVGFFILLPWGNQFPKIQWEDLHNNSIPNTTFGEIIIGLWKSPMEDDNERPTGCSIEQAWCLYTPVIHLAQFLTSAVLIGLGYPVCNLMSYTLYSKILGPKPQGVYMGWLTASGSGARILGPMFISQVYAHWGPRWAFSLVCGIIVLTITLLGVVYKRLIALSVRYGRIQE
Chain of UniProt Q9NX70 (Q9NX70 whole entry, looked up): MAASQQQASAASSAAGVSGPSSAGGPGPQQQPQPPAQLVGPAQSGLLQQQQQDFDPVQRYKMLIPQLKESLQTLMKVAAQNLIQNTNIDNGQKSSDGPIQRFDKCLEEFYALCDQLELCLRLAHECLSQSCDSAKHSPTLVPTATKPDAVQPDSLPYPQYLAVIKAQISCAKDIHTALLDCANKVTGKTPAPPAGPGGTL
Chain of UniProt O00214 (O00214 whole entry, looked up): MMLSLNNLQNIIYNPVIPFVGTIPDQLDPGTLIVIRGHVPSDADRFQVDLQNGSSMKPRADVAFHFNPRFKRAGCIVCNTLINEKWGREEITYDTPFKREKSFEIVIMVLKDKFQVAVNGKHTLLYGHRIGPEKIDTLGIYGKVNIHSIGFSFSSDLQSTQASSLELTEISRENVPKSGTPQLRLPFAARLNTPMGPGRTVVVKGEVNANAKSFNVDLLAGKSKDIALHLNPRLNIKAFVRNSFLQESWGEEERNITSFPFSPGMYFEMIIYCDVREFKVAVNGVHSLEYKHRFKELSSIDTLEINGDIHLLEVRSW
Chain of UniProt P28290 (P28290 whole entry, looked up): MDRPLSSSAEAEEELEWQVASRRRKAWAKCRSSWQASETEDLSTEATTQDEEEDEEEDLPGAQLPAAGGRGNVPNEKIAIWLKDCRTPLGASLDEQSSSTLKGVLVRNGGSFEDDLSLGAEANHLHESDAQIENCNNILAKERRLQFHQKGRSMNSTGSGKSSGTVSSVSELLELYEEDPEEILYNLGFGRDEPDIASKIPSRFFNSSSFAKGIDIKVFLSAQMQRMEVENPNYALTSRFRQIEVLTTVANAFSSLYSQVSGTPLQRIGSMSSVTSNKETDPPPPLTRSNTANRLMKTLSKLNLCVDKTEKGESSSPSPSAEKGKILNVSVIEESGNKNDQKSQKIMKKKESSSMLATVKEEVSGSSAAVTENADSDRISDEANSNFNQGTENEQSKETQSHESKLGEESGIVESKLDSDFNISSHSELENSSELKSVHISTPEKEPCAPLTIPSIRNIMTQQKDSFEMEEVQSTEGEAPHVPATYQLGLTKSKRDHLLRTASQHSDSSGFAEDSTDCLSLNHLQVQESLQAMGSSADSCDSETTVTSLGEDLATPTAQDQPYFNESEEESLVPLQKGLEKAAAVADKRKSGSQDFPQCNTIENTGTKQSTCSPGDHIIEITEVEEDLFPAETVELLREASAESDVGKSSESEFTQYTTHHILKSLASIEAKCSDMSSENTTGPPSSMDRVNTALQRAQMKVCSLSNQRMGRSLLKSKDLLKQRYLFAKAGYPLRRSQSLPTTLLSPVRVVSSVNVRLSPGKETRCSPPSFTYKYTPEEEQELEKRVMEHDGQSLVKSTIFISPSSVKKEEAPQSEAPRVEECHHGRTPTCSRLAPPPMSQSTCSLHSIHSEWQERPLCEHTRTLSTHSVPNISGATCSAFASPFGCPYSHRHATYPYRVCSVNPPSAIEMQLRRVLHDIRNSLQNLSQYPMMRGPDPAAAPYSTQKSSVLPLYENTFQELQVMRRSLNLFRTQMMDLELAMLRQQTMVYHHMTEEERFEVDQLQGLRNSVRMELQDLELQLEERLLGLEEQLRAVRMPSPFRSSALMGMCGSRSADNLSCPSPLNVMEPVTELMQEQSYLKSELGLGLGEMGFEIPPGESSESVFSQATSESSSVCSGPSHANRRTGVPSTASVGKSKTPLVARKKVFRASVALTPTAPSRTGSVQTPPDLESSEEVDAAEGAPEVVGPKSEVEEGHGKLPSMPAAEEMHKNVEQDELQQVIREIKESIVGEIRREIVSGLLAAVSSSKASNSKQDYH
Chain of UniProt P13473 (P13473 whole entry, looked up): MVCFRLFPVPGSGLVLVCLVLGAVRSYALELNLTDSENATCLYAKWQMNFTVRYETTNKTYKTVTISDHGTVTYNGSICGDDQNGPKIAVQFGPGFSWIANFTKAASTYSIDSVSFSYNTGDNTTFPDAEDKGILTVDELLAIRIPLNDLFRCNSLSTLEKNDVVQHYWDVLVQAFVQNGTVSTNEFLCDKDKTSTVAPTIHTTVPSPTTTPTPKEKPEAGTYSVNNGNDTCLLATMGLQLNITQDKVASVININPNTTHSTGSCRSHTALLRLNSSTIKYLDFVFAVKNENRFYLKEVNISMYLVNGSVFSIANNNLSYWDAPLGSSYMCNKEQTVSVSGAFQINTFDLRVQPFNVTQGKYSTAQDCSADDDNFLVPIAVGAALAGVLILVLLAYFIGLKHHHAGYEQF
Chain of UniProt Q8WYH8 (Q8WYH8 whole entry, looked up): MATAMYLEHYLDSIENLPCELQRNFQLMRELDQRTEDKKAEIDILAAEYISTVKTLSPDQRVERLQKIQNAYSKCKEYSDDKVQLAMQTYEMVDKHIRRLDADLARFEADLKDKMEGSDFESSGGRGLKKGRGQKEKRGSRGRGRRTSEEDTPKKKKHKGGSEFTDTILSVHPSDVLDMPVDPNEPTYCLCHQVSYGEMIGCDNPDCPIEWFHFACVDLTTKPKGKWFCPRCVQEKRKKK
Chain of UniProt P43361 (P43361 whole entry, looked up): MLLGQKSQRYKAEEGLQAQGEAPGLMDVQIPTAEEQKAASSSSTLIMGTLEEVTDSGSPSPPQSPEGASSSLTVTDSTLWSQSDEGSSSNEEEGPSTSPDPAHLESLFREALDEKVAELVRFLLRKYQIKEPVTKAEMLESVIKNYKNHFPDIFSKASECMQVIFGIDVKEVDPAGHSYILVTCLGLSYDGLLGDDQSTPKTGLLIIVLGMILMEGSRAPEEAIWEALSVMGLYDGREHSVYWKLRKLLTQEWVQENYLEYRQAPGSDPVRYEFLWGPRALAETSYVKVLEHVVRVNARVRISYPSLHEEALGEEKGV
Chain of UniProt O95279 (O95279 whole entry, looked up): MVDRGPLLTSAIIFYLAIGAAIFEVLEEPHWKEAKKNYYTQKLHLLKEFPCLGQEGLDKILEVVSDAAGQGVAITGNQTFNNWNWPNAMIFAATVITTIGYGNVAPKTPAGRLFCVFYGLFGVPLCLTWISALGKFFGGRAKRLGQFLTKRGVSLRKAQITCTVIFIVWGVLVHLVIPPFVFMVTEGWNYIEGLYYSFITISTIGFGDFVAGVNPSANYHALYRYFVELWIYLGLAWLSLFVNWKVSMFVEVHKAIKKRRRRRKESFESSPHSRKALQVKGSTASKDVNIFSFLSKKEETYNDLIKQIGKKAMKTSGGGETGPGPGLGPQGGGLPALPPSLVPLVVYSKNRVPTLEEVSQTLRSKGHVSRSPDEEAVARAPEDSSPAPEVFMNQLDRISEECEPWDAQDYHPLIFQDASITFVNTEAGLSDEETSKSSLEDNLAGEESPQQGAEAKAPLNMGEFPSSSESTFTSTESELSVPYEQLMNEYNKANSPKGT
Chain of UniProt Q8TDD5 (Q8TDD5 whole entry, looked up): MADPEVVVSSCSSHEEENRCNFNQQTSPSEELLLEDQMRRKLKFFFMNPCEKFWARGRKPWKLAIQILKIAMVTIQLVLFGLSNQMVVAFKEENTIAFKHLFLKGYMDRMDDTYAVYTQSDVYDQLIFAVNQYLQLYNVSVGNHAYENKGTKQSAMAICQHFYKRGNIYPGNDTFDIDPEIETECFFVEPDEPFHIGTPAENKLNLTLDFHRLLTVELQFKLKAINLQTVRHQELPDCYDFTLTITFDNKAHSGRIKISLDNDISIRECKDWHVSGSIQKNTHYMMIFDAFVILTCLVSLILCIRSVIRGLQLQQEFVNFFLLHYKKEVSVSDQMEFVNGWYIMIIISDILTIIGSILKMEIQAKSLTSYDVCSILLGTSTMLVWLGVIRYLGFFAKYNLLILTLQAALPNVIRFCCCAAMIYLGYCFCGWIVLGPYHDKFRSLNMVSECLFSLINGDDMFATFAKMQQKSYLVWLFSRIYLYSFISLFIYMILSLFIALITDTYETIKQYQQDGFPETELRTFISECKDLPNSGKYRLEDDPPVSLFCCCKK
Chain of UniProt O15243 (O15243 whole entry, looked up): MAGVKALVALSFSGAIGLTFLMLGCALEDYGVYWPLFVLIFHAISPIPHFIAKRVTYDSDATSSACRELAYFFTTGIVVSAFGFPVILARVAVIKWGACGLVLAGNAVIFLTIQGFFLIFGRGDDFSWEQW

log2 fold change, inactive:
MAP4K4 isoform 6 (UniProt O95819) -0.052, MFSD8 (UniProt Q8NHS3) 0.045, LGALS8 isoform 2 (UniProt O00214) -0.013, MAGEA8 (UniProt P43361) 0.031, LAMP2 isoform 2 (UniProt P13473) -0.082, MFAP3 (UniProt P55082) -0.115, ITPRID2 (UniProt P28290) -0.125, MAGED1 isoform 2 (UniProt Q9Y5V3) -0.236, IGFBP6 (UniProt P24592) 0.189, MBLAC1 (UniProt A4D2B0) 0.029, KXD1 (UniProt Q9BQD3) 0.092, KIF1B isoform 3 (UniProt O60333) -0.244, LSR (UniProt M0QZL9) 0.024

Compound: CCCS(=O)(=O)Nc1ccc(F)c(C(=O)c2c[nH]c3ncc(Cl)cc23)c1F
Assay: as above
How it was run: as §1

log2 fold change, inactive:
MED29 (UniProt Q9NX70) 0.131, MARCHF3 (UniProt Q86UD3) -0.01, MGRN1 isoform 2 (UniProt O60291) -0.307, MFSD8 (UniProt Q8NHS3) 0.151, MELK (UniProt Q14680) 0.02, MAGEA8 (UniProt P43361) 0.197, LAMP2 isoform 2 (UniProt P13473) -0.093, ITPRID2 (UniProt P28290) -0.097, LSR isoform 3 (UniProt Q86X29) 0.158, MAGED1 isoform 2 (UniProt Q9Y5V3) 0.198, MBLAC1 (UniProt A4D2B0) -0.008, ING5 (UniProt Q8WYH8) -0.011, KXD1 (UniProt Q9BQD3) 0.059, KIZ (UniProt Q2M2Z5) -0.181, MCOLN3 (UniProt Q8TDD5) 0.014, MAP4K2 (UniProt Q12851) 0.043, MAPRE3 isoform 2 (UniProt Q9UPY8) 0.029, KCNK5 (UniProt O95279) 0.1, IKZF1 (UniProt R9R4D9) 0.033

Compound: CCCc1cc(C)[nH]c(=O)c1CNC(=O)c1cc(-c2ccnc(N3CCN(C)CC3)c2)cc2c1cnn2C(C)C
Assay: as above
How it was run: as §1

log2 fold change, inactive:
MED29 (UniProt Q9NX70) 0.025, MAP4K4 isoform 6 (UniProt O95819) 0.393, MFSD8 (UniProt Q8NHS3) -0.046, LGALS8 isoform 2 (UniProt O00214) -0.062, LAMP2 isoform 2 (UniProt P13473) -0.071, LEPROT (UniProt O15243) -0.12, LSR isoform 3 (UniProt Q86X29) -0.081, LIN52 (UniProt Q52LA3) 0.123, MBLAC1 (UniProt A4D2B0) 0.059, LAPTM4B (UniProt Q86VI4) -0.228, ING5 (UniProt Q8WYH8) -0.237, KXD1 (UniProt Q9BQD3) 0.072, LOX (UniProt P28300) -0.269, MCOLN3 (UniProt Q8TDD5) -0.481, ILF3 (UniProt Q12906) -0.232, KCNK5 (UniProt O95279) 0.157, KIF1B isoform 3 (UniProt O60333) -0.006

Compound: CCN(CC)Cc1ccc2cc(COC(=O)Nc3ccc(C(=O)NO)cc3)ccc2c1 [givinostat]
Assay: as above
How it was run: as §1

log2 fold change, inactive:
MED29 (UniProt Q9NX70) -0.076, MAPK11 (UniProt Q15759) 0.131, MGRN1 isoform 2 (UniProt O60291) 0.012, MFSD8 (UniProt Q8NHS3) 0.034, MELK (UniProt Q14680) -0.023, KIF21A (UniProt H0YI78) 0.447, LGALS8 isoform 2 (UniProt O00214) 0.072, MAGEA8 (UniProt P43361) 0.034, LAMP2 isoform 2 (UniProt P13473) -0.158, LEPROT (UniProt O15243) -0.467, LDLRAP1 (UniProt Q5SW96) 0.284, ITPRID2 (UniProt P28290) 0.213, MAGED1 isoform 2 (UniProt Q9Y5V3) 0.006, MBLAC1 (UniProt A4D2B0) -0.04, LAPTM4B (UniProt Q86VI4) 0.128, ING5 (UniProt Q8WYH8) 0.316, KXD1 (UniProt Q9BQD3) 0.094, MFSD12 isoform 3 (UniProt Q6NUT3) -0.022, LRRFIP1 isoform 4 (UniProt Q32MZ4) 0.011, LOX (UniProt P28300) 0.087, MCOLN3 (UniProt Q8TDD5) 0.221, KCNK5 (UniProt O95279) -0.319

From the supplement of paper PMC10849652
